In PubChem BioAssay AID372 (MTDP, 2006):
About 770 (0.77%) of roughly 100,000 compounds were called active. No stated cut-off is given here; in the data, active means inhibition above about 50%; inactive means the rest. The list comes from a sample in which actives are over-represented; it also holds similar structures and randomly drawn compounds.

Target: Gag-Pol polyprotein (Human immunodeficiency virus type 1 group M subtype B (isolate HXB2)) (UniProt P04585)
Assay: RNase H inhibition, HIV 1 Gag Pol polyprotein, FRET biochemical assay, screening (AID 372)
Settings: HIV-1 RT RNase H, FRET RNA/DNA substrate fluorescence; at 10 µM; stronger effect = higher value

| SMILES | inhibition |
| --- | --- |
| Cc1ccccc1/C=C(/C#N)c1ccc([N+](=O)[O-])cc1 | 42% (inactive) |
| O=C(Cc1ccccc1Cl)c1ccc(O)cc1O | 7% (inactive) |
| Cc1cc(/C=N/NC(N)=S)c(C)n1-c1cccc(Cl)c1 | 54% (active) |
| C=CCc1cccc2cc(C(=O)Nc3ccc(Cl)c(Cl)c3)c(=O)oc12 | 62% (active) |
| COc1cc(OC)c(/C=C2\C(=O)NC(=S)N(c3ccc(C)cc3)C2=O)cc1Br | 4% (inactive) |
| CCOc1ccccc1OCCOc1ccc(C=O)cc1 | 19% (inactive) |
| O=C(Cc1ccc(Cl)cc1)Nc1ccc(-c2nc3cc(Cl)cc(Cl)c3o2)cc1 | 50% (active) |
| O=C(NNC(=O)c1sc2ccccc2c1Cl)Nc1ccc(Cl)cc1 | 14% (inactive) |
| CCCCSc1nc(C)c(C(C)=O)cc1C#N | 8% (inactive) |
| Cc1ccc(C(=O)OCC(=O)c2ccc(Br)cc2)cc1[N+](=O)[O-] | 0% (inactive) |
| Cc1ccccc1/C=N/NC(=O)Nc1ccccc1 | 16% (inactive) |
| O=C(NC(=S)Nc1ccc(S(=O)(=O)Nc2nccs2)cc1)c1sc2ccccc2c1Cl | 70% (active) |
| N#C/C(=C\c1ccc(OC(=O)c2ccc(Br)cc2)cc1)C(=O)Nc1cccc(Cl)c1 | 55% (active) |
| COc1ccc(Cl)cc1N(CC(=O)N1CCC(C)CC1)S(=O)(=O)c1ccc(C)c([N+](=O)[O-])c1 | 6% (inactive) |
| CCOc1ccc(C(=O)NC(=S)Nc2ccc3oc(-c4cccnc4)nc3c2)cc1[N+](=O)[O-] | 4% (inactive) |
| O=C(/C=C/c1ccccc1Cl)c1c(-c2ccccc2)c2cc(Cl)ccc2[nH]c1=O | 35% (inactive) |
| Cc1cccc(-c2nc(-c3cccnc3)no2)c1 | 27% (inactive) |
| COc1cc2ccccc2cc1C(=O)Nc1cc([N+](=O)[O-])ccc1F | 46% (inactive) |
| Cc1ccc2nc(-c3ccc(NC(=O)/C=C/c4ccco4)cc3)oc2c1 | 11% (inactive) |
| Cc1cc(C)c(S(=O)(=O)NC(=O)C23CC4CC(CC(C4)C2)C3)c(C)c1 | 2% (inactive) |
| COc1ccc(NC(=O)c2c(NC(=O)c3ccco3)sc(-c3ccccc3)c2C)cc1 | 12% (inactive) |
| O=C(/C=C/c1ccc(-c2ccccc2Br)o1)c1ccc(Cl)cc1 | 13% (inactive) |
| CCOC(=O)C1=C(C)N=c2s/c(=C\c3ccc(-c4ccc(C)c([N+](=O)[O-])c4)o3)c(=O)n2C1c1ccc2c(c1)OCO2 (stereo unspecified) | 8% (inactive) |
| COc1ccc(-c2cc(-c3ccc(OC)cc3)c(C#N)c(SCC(=O)c3ccc(C)cc3)n2)cc1 | 17% (inactive) |
| COc1ccc(CC(=O)Nc2ccc(Br)cc2F)cc1OC | 12% (inactive) |
| Cc1ccc(-c2nc3ccccc3s2)cc1NC(=O)c1ccc(Cl)c([N+](=O)[O-])c1 | 3% (inactive) |

| SMILES | inhibition |
| --- | --- |
| COc1ccc(-n2nc3cc(C)c(NC(=O)c4ccc([N+](=O)[O-])cc4)cc3n2)cc1 | 10% (inactive) |
| C/C(=N\Nc1ccc([N+](=O)[O-])cc1)c1ccc([N+](=O)[O-])o1 | 8% (inactive) |
| CCOC(=O)c1c(NC(=O)Cc2ccc(OC)cc2)sc2c1CCN(C(=O)OCC)C2 | 50% (active) |
| Cc1csc(NC(=O)C2CC3CCC2C3)n1 (stereo unspecified) | 4% (inactive) |
| C=CCOc1ccc(-c2nc3sc4c(c3c(=O)[nH]2)CCCC4)cc1OC | 30% (inactive) |
| CCOc1cc(/C=C2\C(=O)NC(=O)N(c3ccc(Br)cc3)C2=O)ccc1OCC(=O)O | 8% (inactive) |
| O=C(N/N=C/c1ccc(Cl)c([N+](=O)[O-])c1)c1ccccn1 | 11% (inactive) |
| CCn1c(=O)sc2cccc(Cl)c21 | 50% (active) |
| CC1=C/C(=N/S(=O)(=O)c2ccc(C)cc2)C=C(Cl)C1=O | 17% (inactive) |
| Cc1ccc2nc(-c3ccc(C)c(NC(=O)/C=C/c4cccc([N+](=O)[O-])c4)c3)oc2c1 | 40% (inactive) |
| O=S(=O)(Nc1nccs1)c1ccc(NC(=S)Nc2ccccc2)cc1 | 8% (inactive) |
| CC(=O)Nc1ccc(C(=O)NCc2ccco2)cc1 | 57% (active) |
| Cc1ccc2nc(-c3ccc(NC(=O)c4cccc(F)c4)cc3)sc2c1 | 43% (inactive) |
| Cc1ccc2oc(-c3ccc(C)c(NC(=O)COc4ccccc4C)c3)nc2c1 | 44% (inactive) |
| O=C1NC(=S)S/C1=C\c1cc([N+](=O)[O-])ccc1OCCOc1ccccc1Cl | 55% (active) |
| COC(=O)c1c(NC(=O)Cc2ccccc2)sc(C)c1C | 24% (inactive) |
| COc1cc(/C=C2\SC(=S)N(CCCCCCCCCCC(=O)O)C2=O)ccc1O | 23% (inactive) |
| COC(=O)c1cc(C(=O)NC2CCSC2=O)cc([N+](=O)[O-])c1 (stereo unspecified) | 10% (inactive) |
| Cc1ccc(-c2nc3ccccc3o2)cc1NC(=O)c1cccc(Cl)c1Cl | 43% (inactive) |
| COc1ccc(/C=C2/SC(=O)N(CNc3ccc(Br)cc3C)C2=O)cc1 | 7% (inactive) |
| CC1=NN(c2ccc(S(N)(=O)=O)cc2)C(=O)/C1=C\c1ccc(-c2ccc(Br)cc2)o1 | 59% (active) |
| Cc1ccc(N2NC(=O)/C(=C/c3ccc(-c4cc([N+](=O)[O-])ccc4C)o3)C2=O)cc1 | 13% (inactive) |
| COc1ccc2ccccc2c1/C=C1\C(=O)NC(=O)N(Cc2ccccc2)C1=O | 40% (inactive) |
| CCC(Sc1nc2ccccc2s1)C(=O)Nc1ccc([N+](=O)[O-])cc1 (stereo unspecified) | 10% (inactive) |
| O=C(COc1ccc(Br)cc1)Nc1ccc(-c2nc3cc(Cl)ccc3o2)cc1 | 59% (active) |
| COc1ccc(/C=N/NC(=O)c2cc(-c3ccc(Cl)cc3)n[nH]2)cc1 | 14% (inactive) |

| SMILES | inhibition |
| --- | --- |
| NC(=O)c1ccccc1NC(=O)c1cccc([N+](=O)[O-])c1 | 7% (inactive) |
| Cc1cc(C)cc(OCCOc2cccc(/C=C3\SC(=S)NC3=O)c2)c1 | 45% (inactive) |
| COc1cc(C=C2C(=O)NC(=O)NC2=O)ccc1OCc1c(C)no[n+]1[O-] | 6% (inactive) |
| CCOc1cc(C=C2C(=O)NC(=O)NC2=O)ccc1OS(=O)(=O)c1ccc(C)cc1 | 17% (inactive) |
| CCOC(=O)c1sc(NC(=O)Cn2nc([N+](=O)[O-])c([N+](=O)[O-])c2C)c(C(=O)OCC)c1C | 6% (inactive) |
| CC(=O)Nc1ccc(N2C(=O)/C(=C/c3ccc([N+](=O)[O-])cc3)C=C2c2ccccc2)cc1 | 0% (inactive) |
| COc1ccc(OCC(=O)Nc2ccc3oc(-c4cccc(I)c4)nc3c2)cc1 | 53% (active) |
| O=C1CC(c2ccccc2)CC(O)=C1C=NCc1ccc(F)cc1 (stereo unspecified) | 8% (inactive) |
| CN(c1ccc(C(=O)Nc2cc(Cl)cc(Cl)c2)cc1)S(=O)(=O)c1ccccc1 | 8% (inactive) |
| CC(C)=C1C2CCC1C(C(=O)NCc1ccccc1)C2C(=O)O (stereo unspecified) | 0% (inactive) |
| CCOC(=O)C1=C(C)NC2=C(C(=O)CC(c3ccccc3)C2)C1c1cccc([N+](=O)[O-])c1 (stereo unspecified) | 15% (inactive) |
| NC1=NC(=O)/C(=C/c2ccc(OS(=O)(=O)c3ccc4ccccc4c3)cc2)S1 | 20% (inactive) |
| O=C(Nc1ccccc1)c1ccccc1C(=O)OCCCCCc1cccs1 | 1% (inactive) |
| Cc1ccc(NC(=O)/C=C/c2ccc3c(c2)OCO3)c(C)c1 | 10% (inactive) |
| O=C(CSCc1ccccc1Cl)Nc1cccc(Br)c1 | 17% (inactive) |
| COc1ccc(Br)cc1/C=C1\SC(N2CCCC2)=NC1=O | 19% (inactive) |
| O=C1NC(=S)S/C1=C\c1cccc(OS(=O)(=O)c2cccc([N+](=O)[O-])c2)c1 | 44% (inactive) |
| CSC1=C(C#N)C(c2ccc(Cl)cc2)C(C(C)=O)=C(C)N1 (stereo unspecified) | 2% (inactive) |
| Cc1ccc(C)n1-c1ccc(OCC(=O)O)cc1 | 54% (active) |
| O=C1c2cccc3ccc(Cl)c(c23)C(=O)N1Oc1ccc([N+](=O)[O-])cc1[N+](=O)[O-] | 3% (inactive) |
| O=C(Nc1ccc(Cl)c(-c2nc3ccccc3o2)c1)c1cccc(Br)c1 | 1% (inactive) |
| O=C(NC(=S)Nc1ccc(Br)cc1)c1ccc(Cl)cc1 | 1% (inactive) |
| O=C(NC(=S)Nc1cc(Cl)c(Cl)cc1Cl)c1ccc(Cl)cc1 | 54% (active) |
| COc1ccccc1CC(=O)Nc1cccc(C)c1 | 0% (inactive) |
| COc1ccc(-n2cnc(N)c2C(=O)c2cccc([N+](=O)[O-])c2)cc1 | 1% (inactive) |
| CC1CCc2c(sc(N)c2C#N)C1 (stereo unspecified) | 57% (active) |

| SMILES | inhibition |
| --- | --- |
| Cc1cc(C)nc(/N=C(/N)Nc2ccc(C(=O)O)cc2)n1 | 3% (inactive) |
| COc1ccc(C2CC(=O)C3=C(C2)NC(C)=C(C(=O)OCC(C)C)C3c2ccc(OC)c(OC)c2)cc1 (stereo unspecified) | 8% (inactive) |
| O=C(N/N=C/c1sc2ccccc2c1Cl)c1ccncc1 | 16% (inactive) |
| O=C(CN1C(=O)c2cccc3cccc(c23)C1=O)OCc1ccc2c(c1)OCO2 | 53% (active) |
| CCOC(=O)C1=C(C)N=c2s/c(=C\c3ccc(-c4ccc(Cl)c(Cl)c4)o3)c(=O)n2C1c1ccc(OC)cc1OC (stereo unspecified) | 10% (inactive) |
| Cc1cc(/C=C2\NC(=O)NC2=O)c(C)n1-c1cccc([N+](=O)[O-])c1 | 29% (inactive) |
| COc1cc(/C=C2\SC(=S)N(C3CCCCC3)C2=O)ccc1O | 8% (inactive) |
| N#C/C(=C/Nc1ccccc1F)c1nc(-c2ccc3c(c2)OCO3)cs1 | 12% (inactive) |
| Cc1ccc(CSCCNC(=O)CN(c2cccc(C)c2)S(C)(=O)=O)cc1 | 18% (inactive) |
| COc1ccc(-c2n[nH]c(=S)n2N=Cc2ccc(-c3ccccc3)cc2)cc1 | 45% (inactive) |
| CCOC(=O)C1=C(C)N=c2s/c(=C\c3ccc(-c4ccc(OC)cc4[N+](=O)[O-])o3)c(=O)n2C1c1ccc(OC)cc1 (stereo unspecified) | 0% (inactive) |
| CCc1ccc(-c2nc3cc(NC(=O)Cc4ccc(Cl)cc4)ccc3o2)cc1 | 25% (inactive) |
| COC(=O)Cn1cc(/C=C2\C(=O)NC(=S)N(c3cccc(Cl)c3)C2=O)c2ccccc21 | 4% (inactive) |
| Nc1cccc(-c2cc(C(=O)O)c3ccccc3n2)c1 | 0% (inactive) |
| Cc1cccc(N2C(=O)NC(=O)/C(=C\c3cccn3-c3ccccc3)C2=O)c1 | 22% (inactive) |
| CC1=C(C(=O)OCC2CCCCC2)C(c2ccccc2F)NC(=O)N1 (stereo unspecified) | 17% (inactive) |
| COc1ccc(/C=C2\SC(=S)N(Nc3ccccc3)C2=O)cc1OC | 55% (active) |
| CN1CCN(S(=O)(=O)c2ccc([N+](=O)[O-])cc2)CC1 | 0% (inactive) |
| Cc1ccc(Sc2ccc(/C=C(\C#N)C(=O)NCc3ccccc3)o2)cc1 | 50% (active) |
| O=C(NN1C(=O)/C(=C/c2ccc(O)c(O)c2)SC1=S)c1ccccc1Br | 50% (active) |
| COc1nc(S(=O)(=O)c2ccc(C)cc2)c(Cl)s1 | 0% (inactive) |
| O=C(N/N=C/c1ccc(OC(=O)c2ccc(Br)cc2)cc1)c1cccc([N+](=O)[O-])c1 | 50% (active) |
| N#Cc1cc2c(N)c(C(=O)c3ccccc3)sc2nc1N | 8% (inactive) |
